The structures appear in SMILES notation. Out of some 16,000 compounds screened, about 4,000 (25%) were called active. Roughly 26% stayed inconclusive and do not appear here. Not all results are given here. Unmarked numbers belong to inactive results. The call rests on the fitted dose curve; in most records, active means well fitted curve in the direction sought with a large enough effect; inconclusive means small, poorly fitted or top-dose-only effect, or effect the other way; inactive means no such curve, though single readings can be large or run the other way.

The AC50 is the midpoint of the concentration-response curve, whichever way the signal moves.
On the % scale 0 is the no-effect control and ±100 the full control effect.

The test deals with Cytochrome P450 2C9 (Homo sapiens) (UniProt P11712). The test is described as follows: Cytochrome panel assay with activity outcomes. To be noted: recombinant CYP, pro-luciferin dealkylation, luminescence, p450-cyp2c9; series mostly up to 57.1 µM; activity, negative = inhibition: at the top concentration.
Cytochrome P450 2C9 (Homo sapiens), sequence (P11712 whole entry, looked up): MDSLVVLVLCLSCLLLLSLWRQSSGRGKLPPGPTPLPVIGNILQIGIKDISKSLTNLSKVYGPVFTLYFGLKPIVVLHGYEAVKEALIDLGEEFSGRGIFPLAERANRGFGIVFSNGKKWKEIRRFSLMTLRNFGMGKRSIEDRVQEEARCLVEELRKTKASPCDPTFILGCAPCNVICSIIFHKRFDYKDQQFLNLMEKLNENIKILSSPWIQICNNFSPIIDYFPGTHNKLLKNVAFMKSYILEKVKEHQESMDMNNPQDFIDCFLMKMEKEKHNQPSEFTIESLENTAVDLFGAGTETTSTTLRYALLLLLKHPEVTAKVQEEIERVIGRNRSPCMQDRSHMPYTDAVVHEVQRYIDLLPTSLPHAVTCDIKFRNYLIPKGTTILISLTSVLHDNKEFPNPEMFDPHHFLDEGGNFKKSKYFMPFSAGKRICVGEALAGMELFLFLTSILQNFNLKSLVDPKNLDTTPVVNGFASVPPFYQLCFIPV
For `C[n+]1cc(-c2ccccc2)n2c1CCCCC2`, the “activity, negative = inhibition” value was 18.1%. On to `Cc1ccc(C)c(S(=O)(=O)NC(C)C(=O)Nc2ccc(-c3nc4ccccc4s3)cc2)c1` (configuration not stated), for which the “activity, negative = inhibition” value is 9.42%. As for `OCCCN=C1CCCCC1`, the activity, negative = inhibition was -11% [at 11.4 µM]. As to `NC(=O)C1(N2CCCCC2)CCN(C(=O)c2ccc(-n3cnnn3)cc2)CC1`, the “activity, negative = inhibition” value is -20.9%. For `Cc1cc(C)cc(Oc2coc3cc(OC(=O)c4cccs4)ccc3c2=O)c1`, the “activity, negative = inhibition” value was -21.4%. With `Cc1nc(Sc2ccccc2)c(C#N)cc1-c1ccccc1`, the AC50 is 5.01 µM (active). Consider `CCCCCN1CC(O)=C(c2nc(-c3ccc(Cl)cc3)cs2)C1=N`, for which the AC50 was 0.631 µM (active). On to `Clc1ccc2c(c1)C(c1cccs1)=NNC(c1cccnc1)=N2`, for which the AC50 was 11.2 µM (active). Regarding `NC(=O)C1(N2CCCCC2)CCN(C(=S)Nc2ccc(Cl)cc2)CC1`, the “activity, negative = inhibition” value is -18%.

Consider `COC(=O)[C@@H]1O[C@@H](SCCN)[C@@H](O)[C@H](O)[C@H]1O`, for which the activity, negative = inhibition was 15% [at 11.4 µM]. For `Cc1nnc(SCc2nc(N)nc(Nc3ccccc3)n2)s1`, the AC50 is 10 µM (active). With `CN1CCC2(CC1)CCN(S(=O)(=O)c1ccccc1)CC2`, the “activity, negative = inhibition” value is 5.28%. For `Cc1cc(C)cc(NC(=O)C/C(N)=N/O)c1`, the “activity, negative = inhibition” value was -16%.

Turning to `COc1ccccc1-c1nccc(NCc2cccnc2)n1`, the activity, negative = inhibition is -15.5% [at 2.29 µM]. With `O=C(c1ccc2nc3ccc(Cl)cc3c(=O)n2c1)N1CCOCC1`, the “activity, negative = inhibition” value was -4.27%. For the molecule `O=C(Nc1ccccc1N1CCN(C(=O)c2ccc(Cl)cc2)CC1)c1cc(Br)ccc1Cl`, the AC50 is 3.98 µM (active). With `O=C(Nc1ccc(Cl)cc1)OCCn1nnnc1C(c1ccccc1Cl)N1CCOCC1` (configuration not stated), the AC50 is 4.47 µM (active). Consider `CC1=NNC(=S)NCCCN2CCN(CCCNC(=S)NN=C(C)C=NNC(=S)NCCCN3CCN(CCCNC(=S)NN=C1)CC3)CC2`, for which the activity, negative = inhibition was 5.77% [at 11.4 µM]. `CCOC(=O)N1CCN(C(=O)c2cnc3n(c2=O)CCS3)CC1`: the “activity, negative = inhibition” value was -2.54%. On to `O=C(c1ccco1)N1CCC2(CCN(Cc3nccs3)CC2)CC1`, for which the “activity, negative = inhibition” value is 3.85%. Consider `COc1ccc(CNC(=O)c2cnc(C)cn2)cc1`, for which the AC50 is 35.5 µM (active).

For the molecule `CC(=C/c1ccccc1)/C=N/n1cnnc1`, the AC50 was 3.98 µM (active). For the molecule `CN1CCc2cc(NC(=O)Nc3cccnc3)ccc21`, the “activity, negative = inhibition” value is -16.7%. In the case of `Cc1noc(C)c1-c1nc(NCc2cccs2)c2ccccc2n1`, the activity, negative = inhibition was -11.4% [at 2.29 µM].

Turning to `O=c1n(-c2ccccc2)c(=O)n2n1CC[C@H]1/C(=N\OCc3ccccc3)[C@H]3O[C@@H]3[C@@H](O)[C@@H]12`, the activity, negative = inhibition is 25.1% [at 11.4 µM]. `Cc1ccc(C(N)=Nc2ccccc2)cc1`: the activity, negative = inhibition was 3.59% [at 11.4 µM]. Regarding `Cc1nc(SCC(=O)Nc2c(C)nn(C)c2C)c2cnn(-c3ccccc3)c2n1`, the AC50 was 2.51 µM (active). As to `Cc1ccc(N=Nc2ccc(N)cc2C)c(S(N)(=O)=O)c1`, the activity, negative = inhibition was -8.16% [at 11.4 µM].

Regarding `C[C@H](O/N=C1/[C@H]2O[C@@H]2[C@@H](O)[C@H]2[C@H]1CCn1c(=O)n(-c3ccccc3)c(=O)n12)c1cn([C@H]2COC[C@H]2O)nn1`, the activity, negative = inhibition was 0.305% [at 11.4 µM]. On the same count and under the same terms, the value for `CNc1ncncc1-c1ccccc1OC` was 6.03% [at 2.29 µM]. For `CC/C=C\CC[C@H](O)C1=CCCCC1=O`, the activity, negative = inhibition is -1.13% [at 11.4 µM].

In the case of `CCOC(=O)c1c(C)nc2c(c1-c1ccccc1)C(=O)CCC2`, the AC50 was 17.8 µM (active). For the molecule `COc1ccc(-c2csc(NC(=O)CCn3cnc4ccccc4c3=O)n2)cc1OC`, the AC50 is 1 µM (active). For `Cc1ccc(-c2ccc(CCC(=O)O)o2)cc1`, the “activity, negative = inhibition” value was -27.5%. As for `O=C1[C@H]2O[C@@H]2[C@@H](O)[C@H]2[C@H]1CCn1c(=O)n(Cc3cc4c(cc3Cl)OCO4)c(=O)n12`, the activity, negative = inhibition was 3.99% [at 11.4 µM]. Consider `N#Cc1c2n(c3c(=S)nc[nH]c13)CCCCC2`, for which the AC50 was 17.8 µM (active).

In the case of `CCOC(=O)c1cnn(-c2nc(-c3cccc(F)c3)cs2)c1C(F)(F)F`, the AC50 is 2.24 µM (active). Regarding `CC(C)(CC(=O)Nc1ccccc1)C(=O)O`, the activity, negative = inhibition is 4.33% [at 11.4 µM].

Take `CN(C)Cc1ccc(O)c(CN(C)C)n1`: the activity, negative = inhibition is 7.12% [at 11.4 µM].

In the case of `CC(=O)Nc1ccc(NC(=O)C2CCN(S(=O)(=O)c3cccc4nonc34)CC2)cc1`, the “activity, negative = inhibition” value was -16.4%. For `CC(=O)NNc1cccc(Cl)n1`, the “activity, negative = inhibition” value is -15.4%. In the case of `COC(=O)C(Cc1c[nH]c2ccccc12)NC(=O)C(C)C` (configuration not stated), the “activity, negative = inhibition” value was -33.5%. As for `Cc1ccccc1-c1cncnc1NC1CCNCC1`, the activity, negative = inhibition is 1.54% [at 2.29 µM]. In the case of `O=C1OCCC=C1[C@@H](O)CCc1ccccc1`, the “activity, negative = inhibition” value was 5.4% [at 11.4 µM]. For `CC[N+](CC)(CC)CCOc1ccc(/C=C\c2ccccc2)cc1`, the “activity, negative = inhibition” value is 15.3%. For the molecule `COc1ccc2cc(C)c3nnc(SCC(=O)Nc4nc(-c5ccccc5)cs4)n3c2c1`, the AC50 was 2.82 µM (active).

As to `CC(C)(N=NC(C)(C)C(=N)N)C(=N)N`, the activity, negative = inhibition was 0.959% [at 11.4 µM]. With `CCOC(=O)c1c(C)c(C)n2c1NC(=O)C2`, the activity, negative = inhibition is -2.03% [at 11.4 µM]. For the molecule `CCCNC(=O)OC[C@@H]1O[C@H](CCO/N=C\C[C@H]2C=C[C@H](OC(C)=O)[C@@H](COC(C)=O)O2)C=C[C@@H]1Oc1ccc(OC)cc1`, the activity, negative = inhibition was -11.7% [at 11.4 µM].

Regarding `O=C(O)c1cc(=O)[nH]c(SCc2ccccc2)n1`, the “activity, negative = inhibition” value was -7.95% [at 11.4 µM].

In the case of `C/C(=N\NC(=O)c1ccncc1)c1ccc2ccccc2c1O`, the AC50 was 0.1 µM (active). Turning to `Cc1cc2nc3[nH]c4c(Cl)cc(Cl)cc4c3nc2cc1C`, the activity, negative = inhibition is -11.6% [at 11.4 µM]. With `Cc1noc(C)c1-c1nc(N2CCN(C)CC2)c2ccccc2n1`, the “activity, negative = inhibition” value was 1.84% [at 2.29 µM].

For the molecule `Cc1ccc(NC(=O)C(=O)NCc2ccc(/C=C(/C#N)C(=O)NCc3cccnc3)o2)cc1`, the AC50 is 0.631 µM (active).

On to `CCOC(=O)N1CCN(C(=O)c2ccc3nc(N4CCC(C)CC4)sc3c2)CC1`, for which the AC50 is 2.51 µM (active). With `O=C(NC(Cc1ccccc1)C(=O)O)/C(=C\c1ccco1)NC(=O)c1ccc(Br)cc1` (configuration not stated), the AC50 was 15.8 µM (active). `O=C(O)[C@H](/C=C\c1ccccc1)c1ccccc1`: the activity, negative = inhibition is -17.8% [at 11.4 µM].

The values are drawn from PubChem BioAssay AID1851 (National Center for Advancing Translational Sciences (NCATS), 2009).
